Results: PubChem BioAssay AID1159580 (chemical genetic matrix, 2015)
Screen size: about 5,500 compounds; about 2,000 (36%) were called active. Inconclusive results (about 18%) are left out. Rule as the data show it: active = normalized growth mostly below about 0.91 (no sharp cut-off); inconclusive = no clear call, values can overlap the other calls; inactive = mostly above about 0.92. The list shows a part of the results.

Assay: chemical genetic growth profiling, strain panel (AID 1159580);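 also: tested at 20 µM; growth read once vehicle control cultures reached saturation at 30 °C; 1 = growth at the plate median or of vehicle wells; lower values mean less growth of the strain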
Conditions: S. cerevisiae deletion strains, growth OD

Measured: normalized growth

C[C@H]1[C@H](C)CC[C@]2(C(=O)O)CC[C@]3(C)C(=CCC4[C@@]5(C)C[C@@H](O)[C@H](O)[C@@](C)(CO)C5CC[C@]43C)[C@H]12 (stereo not given in full)
active: locus YLR113W, strain HOG1, hits give low values 0.721
inactive: locus YAL021C, strain ccr4, hits give low values 0.993 | locus YAL026C, strain drs2, hits give low values 1.04 | locus YAL030W, strain snc1, hits give low values 1.02 | locus YBL061C, strain skt5, hits give low values 1.01 | locus YBR009C, strain hhf1, hits give low values 1.01 | locus YBR023C, strain chs3, hits give low values 0.995 | locus YBR171W, strain sec66, hits give low values 1.04 | locus YBR231C, strain swc5, hits give low values 1.03 | locus YBR279W, strain paf1, hits give low values 1.01 | locus YCL011C, strain gbp2, hits give low values 1.02 | locus YCL016C, strain dcc1, hits give low values 1.01 | locus YCL061C, strain MRC1, hits give low values 1.02 | locus YCL069W, strain vba3, hits give low values 1.03 | locus YCR088W, strain abp1, hits give low values 1.03 | locus YDL005C, strain med2, hits give low values 1.03 | locus YDL040C, strain nat1, hits give low values 1.02 | locus YDR001C, strain nth1, hits give low values 1.03 | locus YDR069C, strain doa4, hits give low values 1.02 | locus YDR137W, strain rgp1, hits give low values 0.982 | locus YDR159W, strain sac3, hits give low values 0.983 | locus YDR195W, strain ref2 0.945 | locus YDR297W, strain sur2, hits give low values 1.02 | locus YDR334W, strain swr1, hits give low values 1.04 | locus YDR335W, strain msn5, hits give low values 1.02 | locus YDR392W, strain spt3, hits give low values 0.931 | locus YEL003W, strain gim4, hits give low values 1.02 | locus YEL037C, strain rad23, hits give low values 1.03 | locus YEL061C, strain CIN8 (second series), hits give low values 1.03 | locus YER015W, strain faa2, hits give low values 1.02 | locus YER016W, strain bim1, hits give low values 1.02 | locus YER111C, strain swi4, hits give low values 1.03 | locus YER155C, strain BEM2 (second series), hits give low values 1 | locus YFR010W, strain ubp6, hits give low values 1.04 | locus YGL167C, strain pmr1, hits give low values 1.03 | locus YGL173C, strain kem1, hits give low values 1.03 | locus YGL227W, strain vid30, hits give low values 1.04 | locus YGL240W, strain doc1, hits give low values 0.988 | locus YGL253W, strain hxk2, hits give low values 1.03 | locus YHR013C, strain ard1, hits give low values 1.03 | locus YHR027C, strain rpn1, hits give low values 1.02 | locus YHR030C, strain SLT2, hits give low values 0.949 | locus YHR079C, strain IRE1, hits give low values 0.937 | locus YHR142W, strain chs7, hits give low values 0.996 | locus YJL092W, strain hpr5, hits give low values 1.04 | locus YJL095W, strain BCK1 (second series), hits give low values 1.02 | locus YJL095W, strain BCK1, hits give low values 0.911 | locus YJL115W, strain asf1, hits give low values 1.02 | locus YJL129C, strain trk1, hits give low values 1 | locus YJL154C, strain vps35, hits give low values 1.03 | locus YJL164C, strain tpk1, hits give low values 0.993 | locus YJL166W, strain qcr8, hits give low values 0.996 | locus YJL187C, strain SWE1, hits give low values 1.02 | locus YJR066W, strain TOR1, hits give low values 0.939 | locus YKL160W, strain elf1, hits give low values 0.975 | locus YKR026C, strain gcn3, hits give low values 1.03 | locus YKR091W, strain srl3, hits give low values 1.02 | locus YLL001W, strain dnm1, hits give low values 1 | locus YLL026W, hits give low values 1.01 | locus YLL041C, strain sdh2, hits give low values 1.02 | locus YLR027C, strain aat2, hits give low values 1.01 | locus YLR221C, strain rsa3, hits give low values 0.982 | locus YLR258W, strain gsy2, hits give low values 1.01 | locus YLR262C, strain YPT6 (second series), hits give low values 0.975 | locus YLR320W, strain mms22, hits give low values 1.02 | locus YLR342W, strain FKS1, hits give low values 1.04 | locus YLR357W, strain rsc2, hits give low values 1.05 | locus YLR370C, strain arc18, hits give low values 1.03 | locus YLR384C, strain iki3, hits give low values 1.03 | locus YML120C, strain ndi1, hits give low values 0.978 | locus YMR058W, strain fet3, hits give low values 1.03 | locus YMR125W, strain sto1, hits give low values 1.05 | locus YMR129W, hits give low values 1.04 | locus YMR205C, strain PFK2, hits give low values 1.01 | locus YMR231W, strain pep5, hits give low values 1.03 | locus YNL071W, strain lat1, hits give low values 1.02 | locus YNL183C, strain NPR1, hits give low values 0.894 | locus YNL209W, strain ssb2, hits give low values 1.03 | locus YNL248C, strain rpa49, hits give low values 1.03 | locus YNL322C, strain KRE1 (second series), hits give low values 1.03 | locus YNR049C, strain mso1, hits give low values 1.03 | locus YOR001W, strain rrp6, hits give low values 0.973 | locus YOR070C, strain gyp1, hits give low values 1.01 | locus YOR080W, strain dia2, hits give low values 1.03 | locus YOR083W, strain WHI5, hits give low values 0.984 | locus YOR106W, strain vam3, hits give low values 0.981 | locus YOR231W, strain MKK1, hits give low values 0.973 | locus YOR265W, strain rbl2, hits give low values 1.02 | locus YOR270C, strain vph1, hits give low values 1.03 | locus YOR290C, strain snf2, hits give low values 0.968 | locus YPL051W, strain arl3, hits give low values 0.974 | locus YPL078C, strain atp4, hits give low values 1 | locus YPL106C, strain sse1, hits give low values 1.01 | locus YPL240C, strain hsp82, hits give low values 1.03 | locus YPL256C, strain CLN2, hits give low values 0.963
